Data on two molecules can be found in ChEMBL document CHEMBL2218924, “A broad activity screen in support of a chemogenomic map for kinase signalling research and drug discovery” (Biochem J, 2013).

Test [1] addresses Death-associated protein kinase 1 (Homo sapiens) (UniProt P53355). The settings on record: at 10 µM.
The target of test [2] is Death-associated protein kinase 2 (Homo sapiens) (UniProt Q9UIK4). The note with it: at 10 µM.
Test [3] deals with T1, Serine/threonine-protein kinase DCLK2 (Homo sapiens) (UniProt Q8N568).
T1 sequence (whole entry): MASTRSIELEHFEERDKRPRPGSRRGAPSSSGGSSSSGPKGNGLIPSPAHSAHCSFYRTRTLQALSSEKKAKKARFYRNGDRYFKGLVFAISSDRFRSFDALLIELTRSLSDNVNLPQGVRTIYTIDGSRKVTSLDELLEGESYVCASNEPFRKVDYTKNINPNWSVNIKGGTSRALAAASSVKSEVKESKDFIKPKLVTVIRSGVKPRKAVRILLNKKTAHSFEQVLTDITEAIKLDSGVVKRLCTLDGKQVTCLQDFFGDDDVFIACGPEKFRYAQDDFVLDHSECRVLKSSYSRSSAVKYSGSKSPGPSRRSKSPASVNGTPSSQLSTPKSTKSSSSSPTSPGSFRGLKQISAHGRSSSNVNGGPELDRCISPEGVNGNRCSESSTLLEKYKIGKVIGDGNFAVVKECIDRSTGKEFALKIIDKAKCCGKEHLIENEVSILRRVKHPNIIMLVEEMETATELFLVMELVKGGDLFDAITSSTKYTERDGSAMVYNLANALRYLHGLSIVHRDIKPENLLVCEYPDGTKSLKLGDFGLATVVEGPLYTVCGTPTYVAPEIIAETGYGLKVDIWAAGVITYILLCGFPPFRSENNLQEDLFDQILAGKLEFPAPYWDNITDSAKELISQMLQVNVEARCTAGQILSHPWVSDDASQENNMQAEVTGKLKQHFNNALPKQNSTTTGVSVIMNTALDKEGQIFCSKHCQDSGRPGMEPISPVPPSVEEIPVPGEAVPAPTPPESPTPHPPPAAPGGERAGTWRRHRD
The settings on record: at 1 µM.

The target in test [4] is T1, Serine/threonine-protein kinase DCLK2 (Homo sapiens). The note with it: at 10 µM.
Test [5] has as its target T2, Discoidin domain-containing receptor 2 (Homo sapiens) (UniProt Q16832).
T2 sequence (whole entry): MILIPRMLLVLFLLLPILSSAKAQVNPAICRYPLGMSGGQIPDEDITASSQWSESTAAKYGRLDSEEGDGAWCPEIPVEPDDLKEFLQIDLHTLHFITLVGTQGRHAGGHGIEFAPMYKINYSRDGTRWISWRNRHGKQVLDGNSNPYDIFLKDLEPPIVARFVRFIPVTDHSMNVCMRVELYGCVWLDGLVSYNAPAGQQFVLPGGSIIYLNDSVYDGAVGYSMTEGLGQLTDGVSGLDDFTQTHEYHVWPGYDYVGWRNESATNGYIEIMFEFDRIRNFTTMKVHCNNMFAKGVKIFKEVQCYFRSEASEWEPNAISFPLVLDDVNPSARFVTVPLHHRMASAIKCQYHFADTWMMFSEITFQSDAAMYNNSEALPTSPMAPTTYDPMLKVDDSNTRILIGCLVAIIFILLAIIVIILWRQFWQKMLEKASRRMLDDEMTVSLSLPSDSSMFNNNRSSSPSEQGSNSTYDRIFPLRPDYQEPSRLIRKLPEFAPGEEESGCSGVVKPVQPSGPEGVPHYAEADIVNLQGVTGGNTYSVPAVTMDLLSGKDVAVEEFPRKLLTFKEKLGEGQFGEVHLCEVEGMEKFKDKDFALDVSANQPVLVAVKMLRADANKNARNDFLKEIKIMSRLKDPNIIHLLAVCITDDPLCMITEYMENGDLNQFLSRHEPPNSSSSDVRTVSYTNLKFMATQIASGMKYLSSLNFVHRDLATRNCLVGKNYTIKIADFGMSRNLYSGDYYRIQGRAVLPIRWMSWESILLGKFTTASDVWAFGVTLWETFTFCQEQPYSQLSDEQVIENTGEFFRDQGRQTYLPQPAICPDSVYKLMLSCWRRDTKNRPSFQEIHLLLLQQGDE
The settings on record: at 1 µM.

Test [6] concerns the target T2, Discoidin domain-containing receptor 2 (Homo sapiens). The settings on record: at 10 µM.
In test [7] the target is T3, Myotonin-protein kinase (Homo sapiens) (UniProt Q09013).
T3 sequence (whole entry): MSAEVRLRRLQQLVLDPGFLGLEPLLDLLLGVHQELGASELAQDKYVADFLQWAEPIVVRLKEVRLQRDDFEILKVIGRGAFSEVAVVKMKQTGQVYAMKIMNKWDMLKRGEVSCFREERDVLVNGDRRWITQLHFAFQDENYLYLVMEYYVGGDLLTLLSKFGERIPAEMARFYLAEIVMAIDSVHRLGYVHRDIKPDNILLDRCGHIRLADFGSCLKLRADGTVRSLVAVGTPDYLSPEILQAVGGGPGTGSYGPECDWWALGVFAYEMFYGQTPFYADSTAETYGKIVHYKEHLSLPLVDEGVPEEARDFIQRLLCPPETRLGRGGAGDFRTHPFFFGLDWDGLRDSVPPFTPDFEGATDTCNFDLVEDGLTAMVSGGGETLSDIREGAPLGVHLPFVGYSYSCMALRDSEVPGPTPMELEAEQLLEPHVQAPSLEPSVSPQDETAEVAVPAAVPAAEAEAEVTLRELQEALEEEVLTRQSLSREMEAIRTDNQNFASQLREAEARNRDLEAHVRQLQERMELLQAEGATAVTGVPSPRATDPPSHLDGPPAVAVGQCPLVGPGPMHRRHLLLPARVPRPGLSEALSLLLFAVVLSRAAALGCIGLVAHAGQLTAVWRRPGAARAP
The note with it: at 1 µM.

The target in test [8] is T3, Myotonin-protein kinase (Homo sapiens). The note with it: at 10 µM.
Test [9] has as its target T4, Serine/threonine-protein kinase 17A (Homo sapiens) (UniProt Q9UEE5).
T4 sequence (whole entry): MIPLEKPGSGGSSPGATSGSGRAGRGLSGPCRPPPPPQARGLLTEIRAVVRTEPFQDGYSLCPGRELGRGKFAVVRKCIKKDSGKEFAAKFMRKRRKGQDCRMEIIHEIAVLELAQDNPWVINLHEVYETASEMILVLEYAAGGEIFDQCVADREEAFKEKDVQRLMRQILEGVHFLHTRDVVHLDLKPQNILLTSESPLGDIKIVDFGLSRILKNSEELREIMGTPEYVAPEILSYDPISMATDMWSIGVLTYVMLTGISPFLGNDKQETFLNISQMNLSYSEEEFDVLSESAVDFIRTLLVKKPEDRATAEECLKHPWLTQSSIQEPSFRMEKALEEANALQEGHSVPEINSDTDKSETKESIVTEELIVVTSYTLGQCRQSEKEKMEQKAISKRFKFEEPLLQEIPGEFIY
The note with it: at 1 µM.

Test [10] addresses T4, Serine/threonine-protein kinase 17A (Homo sapiens). The note with it: at 10 µM.
Test [11] has as its target T5, Dual specificity tyrosine-phosphorylation-regulated kinase 2 (Homo sapiens) (UniProt Q92630).
T5 sequence (whole entry): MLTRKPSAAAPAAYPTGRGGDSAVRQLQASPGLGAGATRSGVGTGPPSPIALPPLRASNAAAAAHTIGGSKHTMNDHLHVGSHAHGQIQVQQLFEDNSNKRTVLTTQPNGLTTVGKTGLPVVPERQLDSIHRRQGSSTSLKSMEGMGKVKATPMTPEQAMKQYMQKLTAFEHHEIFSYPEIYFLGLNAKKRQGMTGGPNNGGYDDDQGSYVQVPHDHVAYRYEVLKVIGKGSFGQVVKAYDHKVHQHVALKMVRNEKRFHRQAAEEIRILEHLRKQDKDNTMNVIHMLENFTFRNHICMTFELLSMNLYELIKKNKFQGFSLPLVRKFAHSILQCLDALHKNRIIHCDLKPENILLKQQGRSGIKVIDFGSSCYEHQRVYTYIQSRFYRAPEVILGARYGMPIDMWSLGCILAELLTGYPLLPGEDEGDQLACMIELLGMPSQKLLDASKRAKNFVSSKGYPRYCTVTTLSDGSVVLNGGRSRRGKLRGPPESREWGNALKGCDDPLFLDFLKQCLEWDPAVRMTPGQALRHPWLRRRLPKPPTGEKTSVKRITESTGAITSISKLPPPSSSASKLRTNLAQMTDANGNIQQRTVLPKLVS
The settings on record: at 1 µM.

Test [12] has as its target T5, Dual specificity tyrosine-phosphorylation-regulated kinase 2 (Homo sapiens). The settings on record: at 10 µM.
The target in test [13] is T6, Ephrin type-A receptor 1 (Homo sapiens) (UniProt P21709).
T6 sequence (whole entry): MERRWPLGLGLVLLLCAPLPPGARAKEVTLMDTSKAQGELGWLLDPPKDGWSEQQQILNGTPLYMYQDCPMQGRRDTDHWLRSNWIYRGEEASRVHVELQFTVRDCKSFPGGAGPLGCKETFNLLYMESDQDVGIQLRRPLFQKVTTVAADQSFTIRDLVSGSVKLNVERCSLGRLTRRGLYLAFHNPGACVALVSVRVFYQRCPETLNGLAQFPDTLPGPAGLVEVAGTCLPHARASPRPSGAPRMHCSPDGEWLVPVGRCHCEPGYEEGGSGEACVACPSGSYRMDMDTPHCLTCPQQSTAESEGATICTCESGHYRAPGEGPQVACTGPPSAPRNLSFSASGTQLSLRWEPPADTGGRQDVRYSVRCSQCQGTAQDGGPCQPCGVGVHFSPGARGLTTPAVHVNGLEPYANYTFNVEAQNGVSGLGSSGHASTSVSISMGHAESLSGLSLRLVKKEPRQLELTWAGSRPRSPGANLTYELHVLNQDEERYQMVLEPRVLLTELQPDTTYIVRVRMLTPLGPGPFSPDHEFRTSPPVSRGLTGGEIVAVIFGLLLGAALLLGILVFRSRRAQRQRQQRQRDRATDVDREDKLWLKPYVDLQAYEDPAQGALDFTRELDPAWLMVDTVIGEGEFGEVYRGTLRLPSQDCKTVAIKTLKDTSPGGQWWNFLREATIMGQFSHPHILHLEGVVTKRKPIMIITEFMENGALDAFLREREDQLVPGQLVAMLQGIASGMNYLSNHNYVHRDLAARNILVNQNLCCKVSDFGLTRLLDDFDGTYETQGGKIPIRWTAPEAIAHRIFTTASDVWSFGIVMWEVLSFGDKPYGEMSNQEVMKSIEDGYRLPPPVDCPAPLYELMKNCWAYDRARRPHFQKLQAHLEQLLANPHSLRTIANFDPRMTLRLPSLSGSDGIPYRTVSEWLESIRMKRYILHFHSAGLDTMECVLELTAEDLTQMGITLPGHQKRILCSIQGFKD
The note with it: at 1 µM.

Test [14] addresses T6, Ephrin type-A receptor 1 (Homo sapiens). The settings on record: at 10 µM.
Test [15] deals with Ephrin type-A receptor 2 (Homo sapiens) (UniProt P29317). The note with it: at 1 µM.
For test [16] the target is unchanged. The settings on record: at 10 µM.
The target of test [17] is T7, Ephrin type-A receptor 3 (Homo sapiens) (UniProt P29320).
T7 sequence (whole entry): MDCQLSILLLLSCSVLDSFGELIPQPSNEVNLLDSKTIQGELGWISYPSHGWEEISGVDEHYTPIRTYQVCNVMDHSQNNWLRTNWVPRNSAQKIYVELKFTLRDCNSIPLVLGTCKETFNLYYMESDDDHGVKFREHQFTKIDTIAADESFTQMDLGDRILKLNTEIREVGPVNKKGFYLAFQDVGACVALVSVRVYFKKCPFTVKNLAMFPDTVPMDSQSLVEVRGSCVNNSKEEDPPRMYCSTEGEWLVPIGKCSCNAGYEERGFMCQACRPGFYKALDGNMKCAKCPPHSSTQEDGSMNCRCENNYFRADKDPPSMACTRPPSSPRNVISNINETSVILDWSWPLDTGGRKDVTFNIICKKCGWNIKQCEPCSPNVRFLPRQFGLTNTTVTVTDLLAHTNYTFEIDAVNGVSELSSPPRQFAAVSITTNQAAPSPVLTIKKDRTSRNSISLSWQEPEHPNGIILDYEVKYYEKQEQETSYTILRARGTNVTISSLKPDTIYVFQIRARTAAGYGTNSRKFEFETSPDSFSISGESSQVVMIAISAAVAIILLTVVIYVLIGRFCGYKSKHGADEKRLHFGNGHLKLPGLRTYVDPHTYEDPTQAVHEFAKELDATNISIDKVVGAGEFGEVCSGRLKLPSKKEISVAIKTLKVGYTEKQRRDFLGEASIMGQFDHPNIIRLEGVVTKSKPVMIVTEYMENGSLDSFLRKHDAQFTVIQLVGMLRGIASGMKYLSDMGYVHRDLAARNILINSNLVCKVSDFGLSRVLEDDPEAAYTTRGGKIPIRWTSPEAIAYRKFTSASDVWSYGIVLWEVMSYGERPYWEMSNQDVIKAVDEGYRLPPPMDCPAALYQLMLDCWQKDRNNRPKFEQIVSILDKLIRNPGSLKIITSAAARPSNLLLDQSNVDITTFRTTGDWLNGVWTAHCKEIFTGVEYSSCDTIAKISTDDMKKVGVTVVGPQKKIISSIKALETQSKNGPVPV
The settings on record: at 1 µM.

Test [18] concerns the target Death-associated protein kinase 2 (Homo sapiens) (UniProt Q9UIK4). The settings on record: at 1 µM.

Sequence of Ephrin type-A receptor 2 (Homo sapiens) (P29317 whole entry): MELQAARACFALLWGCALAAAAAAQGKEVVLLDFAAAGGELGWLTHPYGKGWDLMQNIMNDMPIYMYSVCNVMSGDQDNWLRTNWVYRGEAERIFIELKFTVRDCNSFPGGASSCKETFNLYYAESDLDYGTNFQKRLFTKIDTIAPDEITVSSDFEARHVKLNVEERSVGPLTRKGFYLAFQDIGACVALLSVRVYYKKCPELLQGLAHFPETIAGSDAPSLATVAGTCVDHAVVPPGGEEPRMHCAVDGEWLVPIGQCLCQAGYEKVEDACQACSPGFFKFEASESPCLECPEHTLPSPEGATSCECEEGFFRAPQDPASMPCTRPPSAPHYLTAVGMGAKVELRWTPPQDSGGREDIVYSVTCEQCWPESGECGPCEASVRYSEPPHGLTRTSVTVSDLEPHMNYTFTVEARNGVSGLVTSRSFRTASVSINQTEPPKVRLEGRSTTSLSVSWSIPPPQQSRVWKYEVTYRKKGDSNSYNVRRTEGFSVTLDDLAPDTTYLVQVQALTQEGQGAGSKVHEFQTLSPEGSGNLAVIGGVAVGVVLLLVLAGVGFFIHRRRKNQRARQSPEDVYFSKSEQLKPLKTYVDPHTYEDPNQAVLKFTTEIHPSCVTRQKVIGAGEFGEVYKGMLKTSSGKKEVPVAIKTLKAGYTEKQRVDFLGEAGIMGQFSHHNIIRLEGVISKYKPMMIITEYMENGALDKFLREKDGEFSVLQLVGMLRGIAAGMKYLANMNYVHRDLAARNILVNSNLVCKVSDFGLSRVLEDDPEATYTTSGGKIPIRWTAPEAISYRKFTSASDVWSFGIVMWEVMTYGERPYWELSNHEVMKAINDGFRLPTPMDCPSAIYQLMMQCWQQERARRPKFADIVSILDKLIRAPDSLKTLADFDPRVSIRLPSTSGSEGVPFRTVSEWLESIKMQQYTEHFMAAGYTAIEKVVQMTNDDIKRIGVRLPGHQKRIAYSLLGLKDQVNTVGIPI
Sequence of Death-associated protein kinase 2 (Homo sapiens) (Q9UIK4 whole entry, looked up): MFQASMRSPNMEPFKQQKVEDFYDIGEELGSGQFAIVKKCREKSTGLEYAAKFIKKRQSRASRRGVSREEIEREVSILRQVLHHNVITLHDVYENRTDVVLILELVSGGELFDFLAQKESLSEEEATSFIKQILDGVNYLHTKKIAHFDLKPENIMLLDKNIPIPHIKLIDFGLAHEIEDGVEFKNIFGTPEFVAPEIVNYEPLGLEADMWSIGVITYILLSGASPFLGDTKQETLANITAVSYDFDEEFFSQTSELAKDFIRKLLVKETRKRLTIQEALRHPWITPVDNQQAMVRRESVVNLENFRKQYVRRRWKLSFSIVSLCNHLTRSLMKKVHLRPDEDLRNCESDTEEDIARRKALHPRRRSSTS
Sequence of Death-associated protein kinase 1 (Homo sapiens) (P53355 whole entry, looked up): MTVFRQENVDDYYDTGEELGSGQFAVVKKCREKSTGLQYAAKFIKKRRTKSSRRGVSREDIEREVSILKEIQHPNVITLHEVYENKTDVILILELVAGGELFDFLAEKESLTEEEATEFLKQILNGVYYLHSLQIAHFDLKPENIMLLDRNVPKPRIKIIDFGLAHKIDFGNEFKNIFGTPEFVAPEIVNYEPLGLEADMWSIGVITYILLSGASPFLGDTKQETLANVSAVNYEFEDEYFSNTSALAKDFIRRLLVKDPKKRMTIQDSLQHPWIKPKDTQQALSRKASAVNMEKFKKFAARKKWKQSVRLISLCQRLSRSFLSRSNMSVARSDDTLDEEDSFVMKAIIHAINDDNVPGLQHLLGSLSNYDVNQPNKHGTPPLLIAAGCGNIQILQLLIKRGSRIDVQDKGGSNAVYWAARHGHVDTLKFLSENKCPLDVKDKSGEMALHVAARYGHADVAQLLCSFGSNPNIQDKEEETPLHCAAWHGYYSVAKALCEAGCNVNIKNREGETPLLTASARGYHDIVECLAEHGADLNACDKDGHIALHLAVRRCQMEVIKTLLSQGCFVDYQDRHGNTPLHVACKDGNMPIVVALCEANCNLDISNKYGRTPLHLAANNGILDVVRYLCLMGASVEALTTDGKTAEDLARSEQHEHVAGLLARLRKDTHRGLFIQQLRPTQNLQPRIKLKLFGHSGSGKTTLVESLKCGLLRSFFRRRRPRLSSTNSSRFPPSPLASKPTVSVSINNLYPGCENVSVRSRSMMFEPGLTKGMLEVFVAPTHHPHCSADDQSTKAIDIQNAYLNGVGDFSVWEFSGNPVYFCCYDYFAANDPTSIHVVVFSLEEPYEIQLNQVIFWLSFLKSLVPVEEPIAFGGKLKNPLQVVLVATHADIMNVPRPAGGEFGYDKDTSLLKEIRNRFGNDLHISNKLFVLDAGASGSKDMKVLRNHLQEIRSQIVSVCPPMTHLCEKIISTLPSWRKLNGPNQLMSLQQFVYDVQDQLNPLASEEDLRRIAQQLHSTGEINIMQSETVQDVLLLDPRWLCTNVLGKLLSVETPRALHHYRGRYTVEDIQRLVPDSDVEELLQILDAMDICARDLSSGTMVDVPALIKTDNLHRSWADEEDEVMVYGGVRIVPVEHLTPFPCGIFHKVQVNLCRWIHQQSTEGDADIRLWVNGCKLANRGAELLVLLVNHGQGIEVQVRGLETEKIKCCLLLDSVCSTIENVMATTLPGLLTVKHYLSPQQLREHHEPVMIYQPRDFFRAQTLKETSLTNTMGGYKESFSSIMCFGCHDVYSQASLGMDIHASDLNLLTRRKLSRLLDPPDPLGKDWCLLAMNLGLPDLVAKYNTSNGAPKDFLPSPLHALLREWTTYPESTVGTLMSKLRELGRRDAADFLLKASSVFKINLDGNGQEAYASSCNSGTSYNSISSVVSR

Regarding `COc1cc2ncnc(Nc3ccc(O)c(Br)c3)c2cc1OC`, the residual activity in [1] stood at 76%; in test [2], 77%; in [3] it was 73%; in [4], 96%; in [5] it was 90%; in test [6], 55%. The residual activity in test [7] worked out at 105%; in test [8], 116%; in [9], 77%; in test [10] it was 18%; in test [11] it was 48%; in test [12] it was 10%. Besides, the residual activity is 35% in test [13]; 8% in test [14]; 90% in test [15]; 30% in [16]; 79% in test [17].

As for `COc1cc2ncnc(N3CCN(C(=O)Nc4ccc(Oc5ccccc5)cc4)CC3)c2cc1OC`, the residual activity in test [1] came out at 102%; in test [18], 93%; in test [2], 112%; in test [3], 98%; in test [4], 242%; in test [5], 106%. Also, the residual activity in [6] came out at 117%; in test [7], 115%; in [8], 142%; in test [9], 120%; in test [10], 101%; in test [11], 92%. In addition, the residual activity in test [12] was 98%; in test [13], 85%; in [14] it was 76%; in test [15], 101%; in [16], 109%; in test [17] it was 98%.

What is called residual activity is the signal under treatment as a percentage of the control signal.
